# From PubChem BioAssay (NCI)
# About 83,000 compounds went through this panel and 20% of them were active in at least one assay; those are over-represented in the sample as a whole.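 Interpretation: 100, growth as untreated; towards 0, rising growth inhibition; 0, no net growth; 0 to -100, cell death. Compounds scoring below 10 were considered active.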 A number with no mark means an inactive call. The source made the active and inactive calls.
# System: COLO 205 colon
# Test: NCI-60 one-dose screen, 48 h (100 = growth as untreated, 0 = no growth, -100 = all killed)
# Settings: 10 µM unless noted
# Method: Cells are grown in 96 well plates and exposed to the test compound for 48 hours. Compounds are tested at a single concentration, which is 10^-5 M for most compounds. The reported endpoint is percent growth (GI% or GIPRCNT), where numbers from 0 - 100% represent growth inhibition, and numbers from -100% - 0 represent cell death. For example, a value of 40 represents 60% growth inhibition. A value of 0 means no net growth occurred over the course of the experiment. A value of -40 indicates 40% of cells at the beginning of the experiment died by the end of the experiment. A value of -100 means all cells are dead at the end of the experiment.
# NCI-60 Human Tumor Cell Lines Screen was performed using the standard one-dose NCI protocol, which is described in more detail at https://dtp.cancer.gov/discovery_development/nci-60/default.htm.
# Compounds with GIPRCNT values below 10 were considered active. Activity score was based on GIPRCNT using the following formula: […]
# Score is 0 for GIPRCNT values of 100 or above, 50 for GIPRCNT values of 0, and 100 for GIPRCNT values of -100.
row,Compound,growth
1,Cc1cccc[n+]1C1c2ccccc2-c2ccccc21,75.3%
2,COc1ccc2c(c1)c(-c1nc(-c3c[nH]c4ncccc34)cs1)cn2CCCN1CCOCC1,-38.5% (active)
3,COc1cc(C(=O)n2nc(N3CCOCC3)c3cc(-n4cccc4)ccc32)cc(OC)c1OC,56.6%
4,O=C1c2ccccc2C(=O)c2c1cc1c(c2[N+](=O)[O-])OCO1,48%
5,O=C(Nc1ncc(Cc2ccccc2)s1)c1ccc2c(c1)OCCCO2,12%
6,Cc1ccc(/C=C/C(=O)c2cccc(OCCCOc3cccc(C(=O)/C=C/c4ccc(C)cc4)c3)c2)cc1,90.9%
7,COc1ccc(NC(=O)Nc2ccc(OCCCCCC(=O)NO)cc2)cc1,110%
8,COc1cc(C2C(C(=O)OCc3ccccc3)=C(C)NC(C)=C2C(=O)OCc2ccccc2)cc(OC)c1OC,-47.7% (active)
9,C/C=C(\C)C(=O)N[C@H]1C(O)C[C@]2(C)C3CC[C@@]4(C)C(CC[C@@H]4C(C)N(C)C)C3CCC2C1O (stereo not given in full),29.4%
10,COc1ccc(/C=C2\CN(C(=O)C(Cl)Cl)C/C(=C\c3ccc(OC)cc3)C2=O)cc1,-34.2% (active)
11,CCOC(=O)c1ccccc1-c1c2ccc(=[N+](C)C)cc-2oc2cc(N(C)C)ccc12,-46.6% (active)
12,C[C@]1(O)CC(=O)[C@]2(O)C3=C(C=C[C@]2(O)C1)C(=O)c1c(O)cccc1C3=O,-81.3% (active)
13,Oc1c(CN2CCC(N3CCCCC3)CC2)cc(Cc2cc(CN3CCC(N4CCCCC4)CC3)c(O)c3ncccc23)c2cccnc12,-3.12% (active)
14,N#CC1CCc2c(c(-c3ccc4nc(N)sc4c3)nc3ccc4[nH]ncc4c23)C1 (stereo not given),40.5%
15,COC(=O)c1c2c(n3ccccc13)C(=O)c1ccccc1C2=O,28.1%
16,O=C1/C(=C/c2ccccn2)NC(=S)N1c1ccccc1Cl,66.4%
17,COc1ccc(-c2ccc(-c3ccc(C(=N)N)nc3)s2)cc1Cl,-56% (active)
18,O=c1c2ccccc2c(=O)c2c1sc1c(=O)c3ccc(O)cc3c(=O)c12,-82.5% (active)
19,CCN1CCN(CCNc2nccc(-c3c(-c4ccc(F)c(OC)c4)nc4sccn34)n2)S1(=O)=O,62.3%
20,O=C(CCl)NNc1nccc(Nc2ccc(S(=O)(=O)Nc3ccncc3)cc2)n1,82.2%

row,Compound,growth
1,Cn1c(=O)c2[nH]c(SCC(=O)Nc3ccc(C(=O)/C=C/c4ccccc4Cl)cc3)nc2n(C)c1=O,117%
2,CCOC(=O)C1=C(C)/C(=C\c2[nH]c(C)c(C(=O)OCC)c2C)N=C1C,85.2%
3,Cc1ccccc1Nc1cc(O)c2c(=O)cc(-c3ccccc3)oc2c1,61.8%
4,CNC(=O)c1ccccc1Nc1nc(Nc2cc(OC)c(OC)c(OC)c2)ncc1Br,-71.3% (active)
5,Fc1cccc(-c2ccc3c(c2)C2(CCNCC2)CN3)c1,107%
6,O=C(NNC(=O)c1ccc(NC(=O)c2ccccn2)cc1)Nc1ccc2ccccc2c1,130%
7,CO[C@H]1CC(=O)n2c3ccccc3c3c4c(c5c6ccccc6n1c5c32)C(=O)NC4=O,42%
8,NS(=O)(=O)c1ccc(C(=O)NN2C(=O)c3c(Br)c(Br)c(Br)c(Br)c3C2=O)cc1,112%
9,CCN(CC)CCN1C(=O)c2c(c(C)c3c(oc4ccc(O)cc43)c2C)C1=O,83.2%
10,C[C@H](C(=O)N(CCc1ccc(Cl)c(Cl)c1)Cc1cncs1)[C@@H]1CC[C@H](C[C@H](C)n2cc(CN3CCC(c4ccc(Cl)cc4)CC3)nn2)O1,97.6%
11,N#Cc1c(-c2ccccc2)nc(SCC(O)CN2CCOCC2)nc1N1CCOCC1 (stereo not given),81.1%
12,CN(Cc1cnc2nc(N)nc(N)c2n1)c1ccc(C(=O)NC(CCC(=O)O)C(=O)O)cc1Br (stereo not given),36.3%
13,CN1CCN(c2ccc3nc4c(nc3c2C(F)(F)F)C(=O)c2ncccc2C4=O)CC1,-95% (active)
14,CN(CCC(=O)c1ccccc1)CCC(=O)c1ccccc1,89.3%
15,O=C(/C=C/c1ccccc1)c1ccc(Nc2nc(Nc3ccc(F)cc3)nc(Nc3ccc(Cl)cc3)n2)cc1,70.6%
16,CN1CCN(Cc2ccc(NC(=O)c3cncc(C#Cc4cnc(N)c5ncccc45)c3)cc2C(F)(F)F)CC1,-55.2% (active)
17,O=P(O)(O)OCC1OC(n2cnc3c(NCc4ccco4)ncnc32)C(O)C1O (stereo not given),22.8%
18,CCN(CC)CCCN1C(=O)c2c(c(C)c3c(oc4ccc(O)cc43)c2C)C1=O,64%
19,CC1=C(C(=O)Nc2ccccc2)C(c2ccc3c(c2)OCO3)NC(=S)N1 (stereo not given),117%
20,N#Cc1nc(-c2ccccc2)oc1S(=O)(=O)N1CCN(c2ccc(F)cc2)CC1,33.6%
